Assay outcomes from PubChem BioAssay.
TWEAK-Fn14 inh – blocks TWEAK-Fn14 interaction in a reporter cell assay; TWEAK-stimulated Fn14 reporter cells, luciferase luminescence, 8 h; actives 2% (n = 360,000); inhibition, % at 10 µM; in the data active = inhibition above about 50%
LMP1 NFkB inh – reduces LMP1-driven NF-kappaB luciferase signal; inhibition, % at 12.5 µM; actives 0.69% (n = 350,000); LMP1-induced NF-kappaB luciferase reporter cells, luminescence; in the data active = inhibition above about 41%; inconclusive = no clear call, values can overlap the other calls;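 also: 0% = neutral control wells and 100% = reference inhibitor control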
LGR2 antag – blocks bursicon-induced cAMP signaling via Drosophila LGR2; actives 0.35% (n = 380,000); HEK293 LGR2, CRE-luciferase, bursicon-stimulated, 4 h; AID 720647; inhibition, % at 9.99 µM;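 active = drop in luminescence signal, shown as inhibition above about 50% in the replicate tests, limit read from the data, passing the limit was not always enough; inconclusive = probably only some replicates passing the limit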;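 also: agonist challenge used bursicon conditioned medium at about half maximal strength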
PAX8 reporter – PAX8 transcriptional activity inhibition | RMG-I TPO-luciferase reporter, SteadyGlo, 24 h | actives 1.2% (n = 360,000) | inhibition, % at 12.6 µM | AID 652154;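 active = mean replicate inhibition at least 60% with every replicate also reaching 60%; inconclusive = only one of the two criteria is met; inactive = mean below 60% and not all replicates reaching 60%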;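 also: luciferase light reporting Pax8 driven TPO promoter activity; plate controls were median of neutral control wells for no effect and mitoxantrone controls for full effect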
TROY NFkB inh – inhibitors of TROY-dependent NF-kB signaling. Q293 LMP1-TROYcd NF-kB luciferase reporter, 4 h. inhibition, % at 10 µM. actives 0.98% (n = 360,000). AID 1347056;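 active = compounds whose plate-normalised and pattern-corrected inhibition of the luciferase reporter signal at the single screening dose is 50% or more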
EWS-Fli block – EWS/Fli transcriptional activity inhibition. A673 NR0B1-luciferase reporter, viability-normalised. inhibition, % at 12.6 µM. actives 0.67% (n = 350,000). AID 651661;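 active = mean inhibition of at least 50% after viability correction, with every replicate also passing that limit; inconclusive = mean reaches 50% but only one of two replicates passes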;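 also: firefly luciferase signal divided by Alamar Blue viability fluorescence both relative to DMSO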
An asterisk follows results filed as active; ? = inconclusive; . = not tested or not shown. Hits are enriched below; roughly 3.2% of the tested compounds scored in any of these assays.

SMILES | TWEAK-Fn14 inh | LMP1 NFkB inh | LGR2 antag | PAX8 reporter | TROY NFkB inh | EWS-Fli block
Cc1cc(C(C)(C)C)cc(S(=O)(=O)NCCO)c1C | 85.2* | 0.3 | . | . | . | .
COc1ccc(OC)c(/C=C/c2ccc3cccc(O)c3n2)c1 | -9.1 | 17.6 | -26.2 | 8.7 | -11.3 | -7.6
Cc1cccc(C(=O)Nc2ncc(CN3CCOCC3)s2)c1 | 66.2* | 0.2 | 4.6 | . | -6.5 | -2.2
C[C@@H]1CCCCO[C@H](CN(C)Cc2ccc(C(F)(F)F)cc2)[C@H](C)CN([C@@H](C)CO)C(=O)c2cc(NC(=O)Nc3ccccc3)ccc2O1 | . | . | 11.6 | 74.8* | . | 23.2
CN1CCN(c2ccc(NC(=O)CSc3ccccc3)cc2F)CC1 | 52.5* | 2.1 | . | -57.1 | 37.4 | .
O=C(C1CC1)N1CC2(C1)[C@@H](c1ccccc1)[C@@H](CO)N2CC1CCCC1 | . | . | -6.7 | . | . | 18.3
CCc1csc(N2[C@@H](C#N)[C@@H](c3ccccc3C3=CCCC3)[C@@H]2CO)n1 | . | . | 17.5 | . | . | -4.8
COc1ccccc1C#Cc1ccc([C@@H]2[C@@H](CO)N(C(=O)C3CCCC3)[C@H]2C#N)cc1 | . | . | 8.0 | . | . | -1.8
Cc1cc(C)c(S(=O)(=O)/N=C2/C=C(Sc3ncn[nH]3)C(=O)c3ccccc32)cc1C | 94.3* | -2.0 | 5.7 | 101.6* | 58.8* | .
C[C@@H]1CCCCO[C@H](CN(C)S(=O)(=O)c2ccc(F)cc2)[C@H](C)CN([C@@H](C)CO)C(=O)c2cc(NC(=O)Nc3ccc4c(c3)OCO4)ccc2O1 | . | . | -2.2 | 29.3 | . | 8.6
Cc1cc(Cl)ccc1OC(C)C(=O)Nc1ccc(C(=O)Nc2ccccc2C(=O)O)cc1 (stereo not drawn) | 36.5 | 9.7 | 12.7 | -7.7 | 56.9* | .
Cn1nnnc1Sc1ncnc2scc(-c3ccc(Cl)cc3)c12 | 75.2* | 32.3 | 57.4* | 57.2 | 63.9* | 46.4
COc1cccc2c1C(=O)c1c(O)c3c(c(O)c1C2=O)CC(O)(C(=O)CO)CC3OC1CC(N(C)C)C(O)C(C)O1 (stereo not drawn) | 97.4* | 87.3* | . | 112.0* | 56.5* | 63.8*
COc1ccc(S(=O)(=O)Nc2ccc3c(c2)C(=O)N([C@H](C)CO)C[C@H](C)[C@H](CN(C)Cc2ccc4c(c2)OCO4)OCCCC[C@@H](C)O3)cc1 | . | . | -18.4 | -8.2 | . | 0.8
CO[C@H]1CN(C)C(=O)c2cc(NC(=O)c3ccno3)ccc2OC[C@H](C)N(S(C)(=O)=O)C[C@H]1C | . | . | 16.9 | -14.8 | . | 0.5
O=C(Nc1ccccc1)C1=C[C@@H](C2CCCCC2)C[C@@H](OCCCCO)O1 | 62.0* | 4.2 | -16.5 | -180.2 | 67.1* | -87.5
CN(C)C(=O)C[C@H]1CC[C@@H](NC(=O)c2ccc(F)cc2)[C@@H](CO)O1 | . | . | -5.1 | -4.0 | . | -11.2
CCOc1ccc(CCNC(=O)CCn2ccc3cc(S(=O)(=O)N4CCCC4)ccc32)cc1 | 2.9 | 72.1* | 4.2 | 13.0 | 0.2 | 5.7
CCOC(=O)CC/C(C)=N\N=C1\SC(CC(=O)O)C(=O)N1c1ccccc1 (stereo not drawn) | -9.6 | 44.1* | -8.9 | -7.3 | -4.2 | -1.1
CC(C)CC[n+]1ccccc1/C=C/c1ccc(N(C)C)cc1 | 47.8 | 36.4 | 21.3 | 82.3* | 33.7 | 48.8
Cc1c(/C=N/NC(=O)CNc2ccccc2)c2ccccn2c1C(=O)c1ccc(Cl)cc1 | 30.6 | 21.7 | 1.4 | 17.1 | 18.3 | .
C[C@@H]1CN([C@@H](C)CO)C(=O)c2cc(C#CCC3CCCC3)cnc2O[C@H]1CN(C)S(=O)(=O)c1cccs1 | . | . | 5.6 | 38.1 | . | -11.5
C[C@@H]1CCCCO[C@@H](CN(C)Cc2ccc(Cl)c(Cl)c2)[C@H](C)CN([C@H](C)CO)C(=O)c2cc(NS(=O)(=O)c3ccc(Cl)cc3)ccc2O1 | . | . | 6.4 | 101.7* | . | 24.7
OC[C@H]1Nc2ccc(-c3cccc(F)c3)cc2[C@H]2[C@@H]1CCN2Cc1ccncc1 | . | . | -20.1 | -1.9 | . | -7.4
CN1OC[C@@H]2CN(C(=O)C(C)(C)C)[C@H](c3cccc(Br)c3)C[C@@H]21 | 60.5* | -4.0 | -4.4 | -69.2 | 64.2* | -3.4
CCC(=O)Nc1cc2nn(-c3ccc(C)cc3)nc2cc1C | 93.3* | 63.4* | 40.3 | -118.1 | 90.0* | 77.0*
Cc1cc(-c2ccncc2)n2ncc(-c3ccccc3)c2n1 | 11.9 | . | -85.9 | 18.2 | -23.7 | -19.0
CO[C@@H]1CN(C)C(=O)c2cc(NC(=O)C3CCC3)ccc2OC[C@@H](C)N(Cc2ccc(F)cc2)C[C@@H]1C | . | . | 0.2 | -1.1 | . | 5.9
C[n+]1c(-c2ccccc2)cc2c(=Cc3ccccc3)c3ccccc3n21 | 73.9* | 30.4 | ? | 115.3* | 27.6 | 52.7*
Cc1ccc(C2CN=NC23CCc2ccccc2C3=O)cc1 (stereo not drawn) | 55.1* | 4.8 | . | -48.6 | 48.7 | .
